# Compounds with a hit are over-represented: about 1.6% of the library has one in this group of screens.
# ugtP null kill = compounds lethal to S. aureus RN4220 ugtP deletion mutant | OD600 growth, 16 h | growth inhibition, % (no concentration beside the values) | 0.54% of 330,000 active | AID 1259309; in the data active means growth inhibition above about 68%;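 further: plate controls were untreated wells for no effect and antibiotic for full effect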
# CCHF vOTU inh = CCHFV vOTU protease inhibition; Pep-AMC fluorescence; inhibition, % at 11.5 µM; 0.55% of 370,000 active; AID 651958; in the data active means inhibition above about 30%; further: 0% = vehicle wells with enzyme and 100% = no enzyme wells
# PfHsp40 rescue = restores yeast growth despite PfHsp40 toxicity | 0.68% of 340,000 active | growth rescue, % at 12.5 µM | S. cerevisiae expressing PfHsp40, growth rescue, ATP luminescence; in the data active means growth rescue above about 28%, passing the limit was not always enough;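 further: yeast W303a lacking pdr1 and pdr3 grown in galactose medium; growth measured after three days at 30 °C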
# BJeLR viability = kills HRASV12-expressing BJeLR cells; 0.17% of 300,000 active; AID 1554; inhibition, % (no concentration beside the values); BJeLR (HRASV12) viability, CellTiter-Glo ATP luminescence, 48 h; in the data active means inhibition above about 50%
# RN4220 kill = kills Staphylococcus aureus RN4220; S. aureus RN4220 growth, OD600, 16 h; inhibition, % (no concentration beside the values); 0.33% of 330,000 active; AID 1259311; in the data active means inhibition above about 85%;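 further: plate controls were untreated cells for no effect and reference antibiotic for full effect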
# * hit, by the source's call; / = no result shown.
SMILES,ugtP null kill,CCHF vOTU inh,PfHsp40 rescue,BJeLR viability,RN4220 kill
Fc1cccc(C[n+]2csc3ccccc32)c1,96*,-4,-2,2,43
Cc1ccc(/C=N/NC(=O)c2cc(-c3ccncc3)nc3ccccc23)o1,/,0,-2,59*,/
CCc1nnc(NC(=O)c2ccc(S(=O)(=O)N(C)Cc3ccccc3)cc2)o1,3,2,21,5,23
NC(=O)CCC1NC(=O)C(CO)NC(=O)c2cc([N+](=O)[O-])cc(I)c2NCCC(C(N)=O)NC1=O (stereo not drawn),-5,/,/,/,3
O=C(COc1ccc([N+](=O)[O-])cc1)NN=Cc1ccccn1,1,/,/,/,0
O=C(NC(=S)Nc1ccc(N2CCOCC2)cc1)c1cccc(Cl)c1Cl,0,22,-3,-3,7
C/C(=N\Nc1ccc([N+](=O)[O-])cc1)c1ccco1,/,5,64*,6,/
O=C(Nc1ccc(Cl)c(Cl)c1)ON=Cc1ccncc1,101*,/,/,/,100*
CC1(C)OC2CO[C@@]3(COS(N)(=O)=O)OC(C)(C)OC3C2O1 (stereo partly drawn),-3,/,/,/,2
NC1C(O)OC(CO)C(O)C1O (stereo not drawn),6,/,/,/,6
CC(NC(=O)c1ccc(Br)cc1)c1ccc2c(c1)CCCC2 (stereo not drawn),-12,-12,137*,-19,-6
Cc1cc2c(c(CO)c1CCO)C(=O)C(C)C2O (stereo not drawn),4,/,/,/,3
O=C1CC(N2CCN(c3ccc(O)cc3)CC2)C(=O)N1c1ccc2c(c1)OCO2 (stereo not drawn),-6,15,0,1,-2
Cc1nc(-c2cccc(NC(=O)C(C)Oc3ccccc3)c2)cs1 (stereo not drawn),100*,10,1,-5,99*
CCCCNC(=O)N(O)C1N(N=Cc2cccs2)C(=S)SC1(C)C (stereo not drawn),14,/,/,/,2
CC12CCC(O)CC1=CCC1C2CCC2(C)C3=NN=CC3CC12 (stereo not drawn),18,6,86*,/,2
Cc1ccc2c(C)c3ccc4ccccc4c3c[n+]2c1,/,-111,368*,/,/
O=C(CCCN1C(=O)c2cccc3cccc(c23)C1=O)NCc1cccnc1,5,-11,2,-14,9
CCOC(=O)c1c(C)[nH]c(C(=O)NN=Cc2ccccc2Cl)c1C,-8,/,/,/,2
CN(CC(=O)Nc1ccc(F)cc1)C(=O)COC(=O)c1cccc(N(C)C)c1,1,11,0,/,1
Cc1ccc(C(=O)NC(=Cc2ccccc2)C(=O)NCC2CCCO2)cc1 (stereo not drawn),6,/,/,/,8
O=C(/C=C/Nc1ccccc1)c1ccccc1,-14,29,1,-3,-5
CC(=NNC(=O)C1=NNC(=O)C1C)c1cccs1 (stereo not drawn),0,/,/,/,4
Cc1ccc(CN2C(=O)/C(=C\c3ccc(C(=O)NCc4cccnc4)cc3)Oc3ccccc32)cc1,-9,2,/,113*,2
CCCNc1nc(C)cc(-c2cc(C(=O)NCc3ccccc3)on2)n1,1,9,6,-4,3
SMILES,ugtP null kill,CCHF vOTU inh,PfHsp40 rescue,BJeLR viability,RN4220 kill
O=c1nc(N2CCOCC2)nc(NN=Cc2ccc3c(c2)OCO3)[nH]1,3,/,/,/,1
NC(=S)NN=Cc1ccc(-c2cc(Cl)c(Cl)cc2Cl)o1,-13,/,/,/,9
O=C(Oc1cc2oc(=O)cc(-c3ccccc3)c2cc1Cl)C1CCCCC1,-6,1,68*,7,-5
CCOC(=O)C1SC2(C(F)F)CC1(O)c1c(c(OC)c3occc3c1OC)O2 (stereo not drawn),-6,-5,38*,1,-1
COc1ccc(S(=O)(=O)N2CCOCC2)cc1NC(=O)CCNC(=O)c1ccc(Br)cc1,5,-8,-1,108*,2
Nc1nc(NCc2ccco2)nc(N2CCCCCC2)c1[N+](=O)[O-],98*,-3,0,12,95*
O=C(CN1CCCc2ccccc21)N/N=C/c1c(O)ccc2ccccc12,/,10,179*,4,/
COc1ccc2[nH]c(C)c(C(=O)CN3CCN(C/C=C/c4ccccc4)CC3)c2c1,-14,31*,-1,0,-2
CN1C(=O)C2C(C=Cc3ccccc3)N3C(=O)CN(CCO)C(=O)[C@@]3(Cc3ccccc3)C2C1=O (stereo partly drawn),-2,/,/,/,0
COc1ccc(N(C)S(=O)(=O)c2cccc(C(=O)Nc3nnc(C)s3)c2)cc1,10,17,-1,/,4
COc1cccc(N(C(=O)CCl)C(C(=O)NCCc2ccccc2)c2cccs2)c1 (stereo not drawn),-1,-12,0,72*,3
O=C(Nc1cc(Cl)cc(Cl)c1)N1CCCC1,92,-6,-1,4,91*
Cc1nn(-c2ccccc2)c(Cl)c1/C=C1\SC(=S)NC1=O,99*,6,-1,-2,100*
O=C(N/N=C/c1c(O)n(Cc2ccccc2)c(=O)c2ccccc12)c1cccnc1,7,4,431*,15,51
CCn1nccc1C(=O)Nc1cc(Cl)cc(Cl)c1,44,-5,63*,-3,5
CCOC(=O)C1C2COc3ccc(Cl)cc3C2N2C(=O)CN(Cc3ccc(Cl)cc3)C(=O)[C@@]12C (stereo partly drawn),5,/,/,/,1
C[C@]1(C(=O)O)C=CC(Cc2ccccc2)N1C(=O)c1ccccc1 (stereo partly drawn),-9,/,/,/,7
COc1ccc(C2C=CCN(Cc3ccncc3)CC(=O)N2Cc2ccc(F)cc2)cc1 (stereo not drawn),3,/,/,/,9
CCC(=O)Nc1cc2c(C)cc(=O)oc2cc1C,1,-5,36*,-15,2
Cc1ccccc1-n1c(SCC(=O)NC(N)=O)nc2sc(-c3ccccc3)cc2c1=O,99*,-3,1,-6,96*
CCCCCCCN1CC=CC(c2ccc(OC)cc2)N(Cc2ccc(F)cc2)C(=O)C1Cc1ccccc1 (stereo not drawn),7,/,/,/,8
C[C@@H]1CCCCCCCCC(=O)OCCN[C@H](C)CCCCCCCCC(=O)OCCN[C@H](C)CCCCCCCCC(=O)OCCN1,/,/,41*,/,/
CN1CCN(C(=O)c2cc(COc3c(F)cccc3F)on2)CC1c1ccccc1 (stereo not drawn),7,12,80*,-5,1
CCCCOCCCNC(=O)C[C@H]1C[C@@]2(C(=O)OC)C(=C[C@H](C3CCCC3)O[C@@H]2C)N(Cc2ccc(Cl)cc2Cl)C1=O,/,23,/,/,/
CCNC(=O)COc1ccc(C=NNC(=O)c2cccnc2)cc1OC,6,/,/,/,3
O=C(/C=C/NCc1cccnc1)c1ccc(-c2ccccc2)cc1,-3,6,114*,-11,-2
COc1ccc(NC(=O)Cn2nnc(-c3ccccc3NC(=O)c3cccs3)n2)cc1,-3,1,65*,20,4
COc1ccc(C(=O)c2c(C(F)(F)F)oc3c2C(=O)c2ccccc2C3=O)cc1,33,/,0,3,94*
C=CCOc1c(Br)cc(C=NO)cc1OCC,68,/,/,/,2
